Source: article PMC7862700, “An all-to-all approach to the identification of sequence-specific readers for epigenetic DNA modifications on cytosine”

How the values were obtained:
Assay in all cases: DAPPL (digital affinity profiling via proximity ligation, sequencing); 10 mM Tris-HCl pH 7.5, 50 mM NaCl, 1 mM DTT, 4% glycerol, room temperature, 30 min; GST-TFs on glutathione beads, 16-mer random dsDNA library, 0.1% formaldehyde crosslink after washing; high values mean tight binding
Settings in all cases: protein: recombinant; tags: N-terminal GST; dsDNA, one strand shown
[1] = molecular target: T1, FLI1 (Homo sapiens, UniProt Q01543 1-452)
T1 sequence: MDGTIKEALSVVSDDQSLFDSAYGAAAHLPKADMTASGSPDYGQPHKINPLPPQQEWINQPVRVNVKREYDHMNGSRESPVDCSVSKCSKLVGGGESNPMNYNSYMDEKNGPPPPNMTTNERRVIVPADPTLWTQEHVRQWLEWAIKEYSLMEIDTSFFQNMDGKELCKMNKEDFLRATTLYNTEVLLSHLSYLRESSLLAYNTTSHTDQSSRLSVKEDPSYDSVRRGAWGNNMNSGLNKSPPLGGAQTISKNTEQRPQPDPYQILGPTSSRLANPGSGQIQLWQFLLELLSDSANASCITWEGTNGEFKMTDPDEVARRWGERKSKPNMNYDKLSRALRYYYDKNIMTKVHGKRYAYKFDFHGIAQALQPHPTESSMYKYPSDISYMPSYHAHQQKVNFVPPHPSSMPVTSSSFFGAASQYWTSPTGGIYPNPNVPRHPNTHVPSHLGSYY
Method in brief: (§1)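 Pools were built from human transcription factors expressed in yeast as GST fusions, captured on glutathione beads and DNA-barcoded, along with a tag-only sample. Incubation with 200 nmole of a 16-mer random double-stranded DNA library lasted 30 min at room temperature in Tris/NaCl/DTT/glycerol buffer, and was followed by washing, 0.1% formaldehyde crosslinking, proximity ligation, PCR amplification and Illumina NextSeq500 sequencing. Binding signal is the quotient of each hexamer's read frequency for a factor and its frequency for the tag-only sample.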

[2] = molecular target: T2, ERG (Homo sapiens, UniProt P11308 1-479)
T2 sequence: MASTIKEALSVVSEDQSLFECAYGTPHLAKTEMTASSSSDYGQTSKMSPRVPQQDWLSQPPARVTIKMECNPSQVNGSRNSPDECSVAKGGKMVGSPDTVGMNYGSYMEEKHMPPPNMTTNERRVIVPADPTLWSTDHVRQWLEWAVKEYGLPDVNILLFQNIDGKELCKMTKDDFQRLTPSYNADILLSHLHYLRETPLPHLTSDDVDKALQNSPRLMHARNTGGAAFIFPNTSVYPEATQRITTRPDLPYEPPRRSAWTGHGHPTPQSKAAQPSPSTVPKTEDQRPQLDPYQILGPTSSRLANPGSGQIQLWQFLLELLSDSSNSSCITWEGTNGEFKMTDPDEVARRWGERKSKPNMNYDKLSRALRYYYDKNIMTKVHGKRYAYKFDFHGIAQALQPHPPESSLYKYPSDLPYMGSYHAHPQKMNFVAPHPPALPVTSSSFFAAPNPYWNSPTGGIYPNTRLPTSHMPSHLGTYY
Method in brief: as §1

[3] = molecular target: SPI1 (Homo sapiens, UniProt P17947 1-270)
Method in brief: as §1

[4] = molecular target: SPIB (Homo sapiens, UniProt Q01892 1-262)
Chain of SPIB (Q01892 whole entry): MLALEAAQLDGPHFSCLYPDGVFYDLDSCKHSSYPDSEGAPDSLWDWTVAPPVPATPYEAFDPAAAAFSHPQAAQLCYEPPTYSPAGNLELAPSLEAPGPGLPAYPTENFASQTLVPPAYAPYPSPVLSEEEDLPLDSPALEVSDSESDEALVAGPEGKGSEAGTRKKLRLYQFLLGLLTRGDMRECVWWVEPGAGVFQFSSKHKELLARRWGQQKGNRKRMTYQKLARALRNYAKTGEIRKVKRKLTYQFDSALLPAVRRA
Method in brief: as §1

[5] = molecular target: T3, FEV (Homo sapiens, UniProt Q99581 1-238)
T3 sequence: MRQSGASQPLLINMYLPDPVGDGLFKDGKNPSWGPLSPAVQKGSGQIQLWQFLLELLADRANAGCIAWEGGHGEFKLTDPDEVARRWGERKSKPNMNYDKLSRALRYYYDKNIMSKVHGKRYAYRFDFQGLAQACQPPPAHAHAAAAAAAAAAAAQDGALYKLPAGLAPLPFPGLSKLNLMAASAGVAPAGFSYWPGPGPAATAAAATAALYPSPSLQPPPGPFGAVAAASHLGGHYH
Method in brief: as §1

[6] = molecular target: ETV5 (Homo sapiens, UniProt P41161 1-510)
Chain of ETV5 (P41161 whole entry): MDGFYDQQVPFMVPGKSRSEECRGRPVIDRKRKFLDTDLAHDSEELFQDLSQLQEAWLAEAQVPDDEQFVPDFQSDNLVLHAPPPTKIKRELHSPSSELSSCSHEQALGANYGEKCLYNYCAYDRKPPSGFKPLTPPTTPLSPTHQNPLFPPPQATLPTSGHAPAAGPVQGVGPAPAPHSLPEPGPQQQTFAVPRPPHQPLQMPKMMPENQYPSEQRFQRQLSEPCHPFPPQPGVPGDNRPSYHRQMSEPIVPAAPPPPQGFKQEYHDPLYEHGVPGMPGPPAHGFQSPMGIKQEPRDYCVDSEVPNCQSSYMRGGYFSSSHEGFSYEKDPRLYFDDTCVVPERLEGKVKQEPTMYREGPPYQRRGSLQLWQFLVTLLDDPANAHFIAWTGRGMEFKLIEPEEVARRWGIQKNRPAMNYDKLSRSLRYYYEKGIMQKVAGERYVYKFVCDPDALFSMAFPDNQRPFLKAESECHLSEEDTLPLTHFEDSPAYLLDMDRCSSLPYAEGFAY
Method in brief: as §1

[7] = molecular target: ELF4 (Homo sapiens, UniProt Q99607 1-663)
Chain of ELF4 (Q99607 whole entry): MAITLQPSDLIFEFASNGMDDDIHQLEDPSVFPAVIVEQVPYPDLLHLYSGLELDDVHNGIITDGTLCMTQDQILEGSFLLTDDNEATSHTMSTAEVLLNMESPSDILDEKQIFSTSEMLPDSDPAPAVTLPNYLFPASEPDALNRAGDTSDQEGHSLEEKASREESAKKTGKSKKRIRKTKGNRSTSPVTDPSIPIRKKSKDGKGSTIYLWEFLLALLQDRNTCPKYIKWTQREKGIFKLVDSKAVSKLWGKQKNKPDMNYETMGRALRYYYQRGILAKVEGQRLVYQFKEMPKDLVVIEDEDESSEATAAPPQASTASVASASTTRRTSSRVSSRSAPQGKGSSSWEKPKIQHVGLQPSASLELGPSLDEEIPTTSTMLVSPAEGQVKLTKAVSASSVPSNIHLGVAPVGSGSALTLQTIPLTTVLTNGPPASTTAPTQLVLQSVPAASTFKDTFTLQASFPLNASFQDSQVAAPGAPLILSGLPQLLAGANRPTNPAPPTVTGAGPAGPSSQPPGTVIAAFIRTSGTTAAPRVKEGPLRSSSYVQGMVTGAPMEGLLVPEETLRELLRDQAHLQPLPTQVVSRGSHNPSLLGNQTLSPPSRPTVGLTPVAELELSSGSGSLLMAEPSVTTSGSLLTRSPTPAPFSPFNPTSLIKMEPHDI
Method in brief: as §1

[8] = molecular target: T4, ETV2 (Homo sapiens, UniProt O00321 1-342)
T4 sequence: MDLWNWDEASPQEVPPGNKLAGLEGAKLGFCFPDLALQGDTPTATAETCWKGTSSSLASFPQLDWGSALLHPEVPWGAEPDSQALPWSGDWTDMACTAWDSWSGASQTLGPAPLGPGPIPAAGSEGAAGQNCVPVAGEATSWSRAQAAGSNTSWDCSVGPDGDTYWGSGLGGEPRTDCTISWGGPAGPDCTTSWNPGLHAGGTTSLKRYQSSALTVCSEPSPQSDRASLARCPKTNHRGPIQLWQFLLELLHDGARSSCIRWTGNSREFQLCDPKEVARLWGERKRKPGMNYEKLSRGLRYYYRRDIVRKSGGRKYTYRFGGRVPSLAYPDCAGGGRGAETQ
Method in brief: as §1

[9] = molecular target: ETV1 (Homo sapiens, UniProt P50549 1-477)
Chain of ETV1 (P50549 whole entry): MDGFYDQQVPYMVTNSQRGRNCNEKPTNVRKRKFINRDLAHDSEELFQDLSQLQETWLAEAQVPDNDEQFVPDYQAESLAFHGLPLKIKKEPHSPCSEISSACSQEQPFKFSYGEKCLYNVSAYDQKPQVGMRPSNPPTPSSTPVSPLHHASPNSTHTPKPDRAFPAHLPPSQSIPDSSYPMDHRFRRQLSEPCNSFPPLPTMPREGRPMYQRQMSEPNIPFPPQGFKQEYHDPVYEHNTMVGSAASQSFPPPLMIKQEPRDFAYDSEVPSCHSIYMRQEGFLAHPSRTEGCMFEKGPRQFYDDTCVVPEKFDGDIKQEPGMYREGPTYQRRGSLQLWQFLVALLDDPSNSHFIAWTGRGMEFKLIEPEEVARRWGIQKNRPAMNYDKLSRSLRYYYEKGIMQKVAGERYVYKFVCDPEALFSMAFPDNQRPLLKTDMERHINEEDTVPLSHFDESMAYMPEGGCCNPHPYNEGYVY
Method in brief: as §1

[10] = molecular target: T5, ETV3L (Homo sapiens, UniProt Q6ZN32 1-361)
T5 sequence: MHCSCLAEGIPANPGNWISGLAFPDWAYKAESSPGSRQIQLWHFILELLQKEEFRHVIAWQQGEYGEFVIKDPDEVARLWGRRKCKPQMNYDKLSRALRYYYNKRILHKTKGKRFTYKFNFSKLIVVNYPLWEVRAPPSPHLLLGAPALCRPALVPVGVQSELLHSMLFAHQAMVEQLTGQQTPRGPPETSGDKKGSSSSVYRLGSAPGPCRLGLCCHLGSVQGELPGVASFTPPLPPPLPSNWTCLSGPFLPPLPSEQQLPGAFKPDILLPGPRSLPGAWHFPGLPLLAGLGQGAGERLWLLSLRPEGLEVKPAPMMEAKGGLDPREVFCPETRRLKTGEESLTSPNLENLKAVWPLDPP
Method in brief: as §1

[11] = molecular target: T6, ETV7 (Homo sapiens, UniProt Q9Y603 1-341)
T6 sequence: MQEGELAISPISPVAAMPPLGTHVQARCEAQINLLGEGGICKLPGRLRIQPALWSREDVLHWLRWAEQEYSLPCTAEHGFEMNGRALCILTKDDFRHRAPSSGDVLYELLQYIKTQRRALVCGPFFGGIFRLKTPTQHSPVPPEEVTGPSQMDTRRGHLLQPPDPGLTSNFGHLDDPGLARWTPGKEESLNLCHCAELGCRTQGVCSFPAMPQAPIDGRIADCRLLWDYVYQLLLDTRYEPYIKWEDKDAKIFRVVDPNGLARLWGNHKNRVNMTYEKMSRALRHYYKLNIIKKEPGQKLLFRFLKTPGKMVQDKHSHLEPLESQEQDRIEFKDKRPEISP
Method in brief: as §1

[12] = molecular target: T7, ETV3 (Homo sapiens, UniProt P41162-2 1-143)
T7 sequence: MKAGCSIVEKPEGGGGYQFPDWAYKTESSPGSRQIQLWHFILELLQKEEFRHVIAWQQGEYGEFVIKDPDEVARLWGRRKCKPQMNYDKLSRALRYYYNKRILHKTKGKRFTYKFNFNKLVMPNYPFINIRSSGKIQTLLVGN
Method in brief: as §1

[13] = molecular target: ETV6 (Homo sapiens, UniProt P41212 1-452)
Chain of ETV6 (P41212 whole entry): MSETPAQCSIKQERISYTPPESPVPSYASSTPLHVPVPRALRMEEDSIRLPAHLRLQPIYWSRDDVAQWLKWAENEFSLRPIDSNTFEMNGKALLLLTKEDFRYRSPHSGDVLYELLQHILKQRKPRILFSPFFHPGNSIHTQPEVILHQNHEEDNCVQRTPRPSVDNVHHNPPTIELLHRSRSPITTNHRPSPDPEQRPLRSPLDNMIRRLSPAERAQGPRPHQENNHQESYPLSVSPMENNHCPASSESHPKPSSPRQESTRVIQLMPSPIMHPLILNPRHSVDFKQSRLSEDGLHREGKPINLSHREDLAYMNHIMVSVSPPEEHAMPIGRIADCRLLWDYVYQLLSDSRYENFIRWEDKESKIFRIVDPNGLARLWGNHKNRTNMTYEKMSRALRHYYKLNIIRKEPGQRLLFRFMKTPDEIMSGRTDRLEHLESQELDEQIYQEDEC
Method in brief: as §1

[14] = molecular target: T8, ELK1 (Homo sapiens, UniProt P19419 1-428)
T8 sequence: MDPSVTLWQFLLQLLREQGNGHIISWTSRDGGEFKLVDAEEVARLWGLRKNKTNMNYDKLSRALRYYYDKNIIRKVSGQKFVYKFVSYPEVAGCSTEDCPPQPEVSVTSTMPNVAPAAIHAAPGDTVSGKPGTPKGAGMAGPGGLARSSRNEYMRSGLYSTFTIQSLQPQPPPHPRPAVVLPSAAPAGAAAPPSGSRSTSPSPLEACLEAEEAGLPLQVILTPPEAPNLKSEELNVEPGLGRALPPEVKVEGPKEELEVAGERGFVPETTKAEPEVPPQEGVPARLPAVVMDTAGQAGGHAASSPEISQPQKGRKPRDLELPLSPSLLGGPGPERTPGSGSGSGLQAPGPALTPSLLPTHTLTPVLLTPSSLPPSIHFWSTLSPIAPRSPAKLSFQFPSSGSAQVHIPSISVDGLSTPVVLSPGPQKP
Method in brief: as §1

[15] = molecular target: ELF1 (Homo sapiens, UniProt P32519 1-619)
Chain of ELF1 (P32519 whole entry): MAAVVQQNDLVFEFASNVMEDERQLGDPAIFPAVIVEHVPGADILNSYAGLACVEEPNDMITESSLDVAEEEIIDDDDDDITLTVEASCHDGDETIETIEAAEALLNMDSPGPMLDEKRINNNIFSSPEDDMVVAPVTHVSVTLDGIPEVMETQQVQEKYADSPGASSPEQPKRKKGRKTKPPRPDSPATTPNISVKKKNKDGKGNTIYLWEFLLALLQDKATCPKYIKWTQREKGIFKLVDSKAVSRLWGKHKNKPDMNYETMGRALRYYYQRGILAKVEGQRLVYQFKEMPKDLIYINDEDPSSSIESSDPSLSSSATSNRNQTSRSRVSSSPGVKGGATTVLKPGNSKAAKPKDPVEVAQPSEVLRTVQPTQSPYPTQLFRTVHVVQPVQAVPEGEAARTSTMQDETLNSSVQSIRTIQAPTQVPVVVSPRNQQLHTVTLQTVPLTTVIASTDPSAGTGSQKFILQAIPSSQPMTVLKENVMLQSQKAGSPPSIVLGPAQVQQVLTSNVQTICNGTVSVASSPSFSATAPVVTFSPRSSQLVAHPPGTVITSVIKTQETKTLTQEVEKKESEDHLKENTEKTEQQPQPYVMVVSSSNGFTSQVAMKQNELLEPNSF
Method in brief: as §1

[16] = molecular target: T9, ERF (Homo sapiens, UniProt P50548 1-548)
T9 sequence: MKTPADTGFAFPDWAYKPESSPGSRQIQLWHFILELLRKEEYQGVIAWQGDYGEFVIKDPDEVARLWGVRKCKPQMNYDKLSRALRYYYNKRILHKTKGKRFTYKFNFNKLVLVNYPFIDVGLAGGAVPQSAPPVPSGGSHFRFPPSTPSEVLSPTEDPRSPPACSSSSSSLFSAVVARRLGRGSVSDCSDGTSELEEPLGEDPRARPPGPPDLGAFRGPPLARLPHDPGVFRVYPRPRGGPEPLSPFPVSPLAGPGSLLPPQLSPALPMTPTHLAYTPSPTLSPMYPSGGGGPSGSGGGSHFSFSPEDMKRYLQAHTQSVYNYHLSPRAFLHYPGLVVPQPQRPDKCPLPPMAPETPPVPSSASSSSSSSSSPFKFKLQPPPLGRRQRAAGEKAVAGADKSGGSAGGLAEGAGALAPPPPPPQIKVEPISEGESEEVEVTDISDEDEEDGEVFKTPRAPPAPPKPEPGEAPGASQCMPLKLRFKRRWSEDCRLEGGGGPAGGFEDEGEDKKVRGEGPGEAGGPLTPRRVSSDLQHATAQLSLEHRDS
Method in brief: as §1

[17] = molecular target: T10, ETS2 (Homo sapiens, UniProt P15036 1-469)
T10 sequence: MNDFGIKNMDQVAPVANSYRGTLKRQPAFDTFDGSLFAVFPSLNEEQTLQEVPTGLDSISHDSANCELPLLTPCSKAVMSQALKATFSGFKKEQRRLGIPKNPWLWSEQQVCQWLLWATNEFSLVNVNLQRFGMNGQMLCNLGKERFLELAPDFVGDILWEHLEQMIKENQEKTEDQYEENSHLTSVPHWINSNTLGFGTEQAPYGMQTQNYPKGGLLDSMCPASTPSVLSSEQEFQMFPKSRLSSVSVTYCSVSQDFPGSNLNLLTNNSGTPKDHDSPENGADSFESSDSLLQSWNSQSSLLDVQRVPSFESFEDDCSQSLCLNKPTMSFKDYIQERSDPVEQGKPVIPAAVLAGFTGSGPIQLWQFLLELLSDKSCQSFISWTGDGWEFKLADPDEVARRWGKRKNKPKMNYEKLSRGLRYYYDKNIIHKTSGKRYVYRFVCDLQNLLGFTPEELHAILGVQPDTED
Method in brief: as §1

Row | Sequence | binding signal [1] | binding signal [2] | binding signal [3] | binding signal [4] | binding signal [5] | binding signal [6] | binding signal [7] | binding signal [8] | binding signal [9] | binding signal [10] | binding signal [11] | binding signal [12] | binding signal [13] | binding signal [14] | binding signal [15] | binding signal [16] | binding signal [17]
1 | AGTGCC | 1.06 fold enrichment (6-mer frequency, TF over GST control) | 1.01 fold enrichment (6-mer frequency, TF over GST control) | 1.32 fold enrichment (6-mer frequency, TF over GST control) | 1.01 fold enrichment (6-mer frequency, TF over GST control) | 1.04 fold enrichment (6-mer frequency, TF over GST control) | 1.03 fold enrichment (6-mer frequency, TF over GST control) | 1.01 fold enrichment (6-mer frequency, TF over GST control) | 1.08 fold enrichment (6-mer frequency, TF over GST control) | 1.04 fold enrichment (6-mer frequency, TF over GST control) | 1.07 fold enrichment (6-mer frequency, TF over GST control) | 1.05 fold enrichment (6-mer frequency, TF over GST control) | 1.05 fold enrichment (6-mer frequency, TF over GST control) | 1.16 fold enrichment (6-mer frequency, TF over GST control) |  |  |  | 
2 | GTTGCG | 1 fold enrichment (6-mer frequency, TF over GST control) | 1.09 fold enrichment (6-mer frequency, TF over GST control) | 1.02 fold enrichment (6-mer frequency, TF over GST control) | 1.15 fold enrichment (6-mer frequency, TF over GST control) |  | 1.07 fold enrichment (6-mer frequency, TF over GST control) |  | 1.03 fold enrichment (6-mer frequency, TF over GST control) |  | 1.06 fold enrichment (6-mer frequency, TF over GST control) | 1.04 fold enrichment (6-mer frequency, TF over GST control) | 1.07 fold enrichment (6-mer frequency, TF over GST control) |  | 1.04 fold enrichment (6-mer frequency, TF over GST control) | 1.02 fold enrichment (6-mer frequency, TF over GST control) | 1.14 fold enrichment (6-mer frequency, TF over GST control) | 1.07 fold enrichment (6-mer frequency, TF over GST control)
